# Laboratory results published in the supplement of paper PMC12632987.
# T1: FBXL12, Q9NXK8
# T1 chain: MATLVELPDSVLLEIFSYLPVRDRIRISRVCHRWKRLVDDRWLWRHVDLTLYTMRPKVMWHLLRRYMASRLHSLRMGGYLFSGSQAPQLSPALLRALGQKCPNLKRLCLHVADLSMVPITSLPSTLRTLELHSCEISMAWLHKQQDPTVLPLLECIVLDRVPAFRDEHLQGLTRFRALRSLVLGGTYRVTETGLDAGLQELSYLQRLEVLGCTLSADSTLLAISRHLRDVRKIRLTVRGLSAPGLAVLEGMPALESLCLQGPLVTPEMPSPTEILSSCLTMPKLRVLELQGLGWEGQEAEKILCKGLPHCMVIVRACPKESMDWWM
# B1: FBXL12_hotspot_59_81 (protein)
# chain: MRRIIIRGEPEQRLRQFEALAKALIELIKEHKGTPEAERLEEMLVGLFEEALKYAKEEKDVELLEALIKLAKEALPYVSPEYQKRLEKIIEEAEKAIKEF
# B2: FBXL12_hotspot_59_85 (protein)
# chain: MRVVIVRGPVEEAARRITELLEAIAELLREIPQDERAERLVEIALSLLEEAVRLVEEGLDEELARRVIEAAERAAEEATPEQAERLNEAIERLREAIERR
# B3: GBRAPL2_0_7189 (protein)
# chain: LEERLEAARELSIEEAAEELLRLIREAVEDPSFSLEEIEELARRAVEVLVEIVRRENTEEAEEIAAETADEMREILLEIDPNLAADVETEFYSELLEIEE
# B4: FBXL12_hotspot_78_95 (protein)
# chain: MRVLRIVIPADLPPDPEQRQRGIEYQAQAAIEAVRAGWEVVIEAADTPEAKRAALEILRRTLAETGDPERIRSPEGENAREILARLEAELAAEEAAAAAA
# B5: FBXL12_hotspot_59_82 (protein)
# chain: MVTVRVRGPLEQALAQALALLRAATALLAELADSPKRPKLLEIYKAVLREAVRLATEAGDEEALAEIERLLAEARAAVSPEDAAELEEAYAEARREAAAA
# B6: FBXL12_hotspot_59_77 (protein)
# chain: MRRIIISGPSEQRIRNLREFSDALIELIDKHKGTPEAERLEEMLVGLFEESLKIAKEEKDVELLKELKKLVEEAIPHVSPEYAERLKKILEEIEKELAEL
# B7: FBXL12_hotspot_59_73 (protein)
# chain: MVEVVIRGPLEQAIEQALALLKAAAELIVKHEGTEKQERLVSIFISTLRELYRLAAEAGDEEAIEEADKIVKELMEKVDPETAAKLKAEREAIKKELAAA
# B8: FBXL12_hotspot_78_94 (protein)
# chain: MRKLVITIPEPVTPDEEARRRGVEYQAQAAIEALKAGWEVVISHADTPEAKRAALEILEKAVAETGDKEKIKSADGKNADEMLAELKAELAEEEARRAAA
# B9: FBXL12_hotspot_78_93 (protein)
# chain: MRTLVISIPAFVSPDAAARARGIAYQAAAAIEALRAGWEVVISHADTPEAKRAALTILERAVAETGDEARIRSEEGRGAREILAELRAALAAEDEAAAAA
# B10: FBXL12_hotspot_59_80 (protein)
# chain: MRVIRISGEPEQRIRQFELYSDALIELIKEHKGTPEAERLEEMLVGLFKYMLEVAKKEKNVELLETLVKQARKALPHVSPEYAKELEKIIKEAEKAIAEL
# B11: FBXL12_hotspot_77_91 (protein)
# chain: MKTVTIRVSFPAVPPEEAEALRERALRAMETALEIARGLKAAHPDVKIVIVLRIEGNPEVAREVAERAVREAHELGIEFRDESAPEVRAAAEALLAALAA
# B12: GBRAPL2_0_7188 (protein)
# chain: VEERIKEAEKLSIEEASKKFIEIIKEVVEDPSYSLEEIEEIALRIMKALTKIVKKENTEEAEKIYAETADKIREILSKVDPNIANYIETEAYSELLEIEE
# B13: FBXL12_hotspot_59_78 (protein)
# chain: MRRIIISGEPEQRIKNLKELSDALIELIDKHKGTPEAERLEEMLVGLFEEALEQAKKEKDLELLETLKKEIEKAKPHVSPEYAEKLEELLKEVEKEIAEL
# B14: FBXL12_hotspot_81_96 (protein)
# chain: ATRELRITLQFTADDTEEEIIRRGRYHLELMYEAAKAGWEIASVTLDEAALEKSLTPERQALARRVTAILQEAAAEFRAARDAPDSVFDAILAEALARLA
# B15: GBRAPL2_0_7190 (protein)
# chain: YEEELEEISKLPIEEFAERGVELVERAVADPSLSLEELEELALRVIRLLYEKVKEEKTEEAEDIYVEAADRIAAILAAVDPRLAAYVATEAGSLLYEWES
# B16: FBXL12_hotspot_59_75 (protein)
# chain: MLEIRVSAHPDESLEAIKRTVEYAIEMIKELIKRGRIEDAKAAIRSVTRSVTEIVIRKGNEELAEHFLELLEELKEIANEEVKKVIEEAMEEFRERVAAA
# B17: FBXL12_hotspot_59_79 (protein)
# chain: MRRIIVRGEPEQVIKQTRALADALIALIDEHRGTPEQARLEDMLVGLFEETIKYAKEIGDVELLETIVELADRALPHVSPEYQKRIEELRKEALEAIKKL
# B18: FBXL12_hotspot_69_90 (protein)
# chain: MIEVKASKESVDYVAELMKSALELAKKYLKEGDYENLLKAAEILIGAARAIKEYKPEEAAKLLEELIKVLKEAGTPEAKELAKEAEKVLEEIKKIIKERE
# B19: FBXL12_hotspot_69_88 (protein)
# chain: MIEVRVSESSVEYALELGRAAVEKLEEAVKNGDWETAERLVDLIISIAEAIAELRPEEAIELLERAAKILKKDDSEKAKELLEKVEKKIKELKKKAKELK
# B20: FBXL12_hotspot_69_89 (protein)
# chain: MIEVRASESSIEYVKELAESALKLAKKALKEKDLETLLKLAEILISAAREIAKYEPEYALELLKELLKLLKEAKTEEAEKAAKEAEKAIKEIKKLIEERK
# B21: FBXL12_hotspot_109_6 (protein)
# chain: MRVILSALGTEPELAERTFEATVTIAEGLLAAGHEVRVVLVAVEENREVAEAAAARLRALGAEVRLVVEETPEAAREAHERLLAEAEEELDREEEERERA
# B22: FBXL12_hotspot_59_83 (protein)
# chain: MIEVRVRGPVEEALRRALELLRAARELLKKHKDSPLYPRILEIFESALREAVRLAVEAGDEEALREAEEIVEEAEKVVSPEDAERLREALERAKREAEEE
# B23: FBXL12_hotspot_67_86 (protein)
# chain: MLRLLVIRIRAETVEEARRSLALAEAYVRAARARGWRVLVVAWAATPEVAALFRERLAELEREYGARTVLIEDRENGEEELARTTARLKAELLAEMDEEE
# B24: FBXL12_hotspot_59_76 (protein)
# chain: MRRIILRGPPEQRRANLVAYSDALIKLIKEHKGTPEAERLEEMLVGLFEEALRQAEAERDRALLETLAEQVKKAIPFVSPEYAKRLEEILERIERALAEL
# B25: FBXL12_hotspot_59_72 (protein)
# chain: MRRVVVRGPPEQALAQALALLEALLALLVEHEGTPDEPRLLELLESTYRELLRTARALGDAAAIERARAAIEAAKARLSPATAARLAEAVARAEAEVEAE
# B26: FBXL12_hotspot_109_5 (protein)
# chain: MTVLLVARATTPEAARRTGETALAIARGLRAAGHEVIAVIVTLEEAREIAEATAAELRALGAEVRLRTAATPEEVERAYAELRAEALARLDAREAAAAAA
# B27: FBXL12_hotspot_59_84 (protein)
# chain: MRKVVIRGPPEQALANALALLRAAVELLKEHAGSELAPRILEFFLSTLKEAVRAAIALGDEEALEEIERLVEEAQEAVDEEDARRLREALERAREEAEAA
# B28: FBXL12_hotspot_77_92 (protein)
# chain: MSHLEIVVSQPATPPERREEALARARHTARYAAEIARGAKERQPELRITLVVRSEADPETTRALVRILAETAKELGVELVVEVAPENEAVAREVLAELGL
# B29: FBXL12_hotspot_59_74 (protein)
# chain: MLEIRVSAHPDESTEQIKNTIRYAVEMIKELIERGLIEDAIAAIRSLGRSVTEIVIRRKNEEVYNFFLELLEELKEIANPEVKKVIDEVIKEFKERVKKA
# B30: FBXL12_hotspot_69_87 (protein)
# chain: EFTVIVRDVSVEYALALAEAALERAEEALAAGDREAFLRLARVALAAIENILEEDPERALELAERLAELLERADDPRFEPLLERARELIERARRLLEERR
# B31: FBXL12_hotspot_109_4 (protein)
# chain: MTRILVGAATTPEAARHTFSTIVEIAKGLKDEEVIAVLVVLDDPEMRAIAERAAEELRALGAEVRLEVAPTLEALEAARARLLAEAEAEADARDAAAAAA
# B32: GBRAPL2_0_7187 (protein)
# chain: YRKEIEEAKKLSIEEAAEKFIKLVKEAVEDPSFSKEEIEELALEIVDTLVEIVKKENTEEAEDIYAETIREIREILEKVDPNLAAYVETEGFSKLLEIEE
# Molecular target: T1, FBXL12, Q9NXK8
# Assay: median log2 fold change of GCK-ALFA target abundance (FLAG IP / Myc IP barcode read proportion) (log2 ratio); each designed protein is fused to an ALFA-tag nanobody in HEK293 cells to bring the named protein to FLAG-tagged glucokinase (GCK); Myc marks an untargeted standard; higher = target protein stabilised (more abundant)
# Conditions: target protein: 3xFLAG-MCP-GCK-ALFA reporter; HEK293 landing pad (RPLP)
# Method in brief: (§1)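 Sequencing of reverse-transcribed, amplified circular RNA barcodes from anti-FLAG and anti-Myc immunoprecipitates provided the readout for an ALFA-nanobody-fused binder library recombined into HEK293 landing-pad cells. Those cells were induced with 2 μg mL^−1 doxycycline, transfected with a plasmid expressing a FLAG-tagged target and a Myc-tagged standard, and lysed after 48 h. Target abundance is the per-binder median log2 ratio of FLAG to Myc barcode read proportions. Only barcodes at a proportion of ≥10^−7 in both replicates and binders with ≥3 barcodes per replicate were kept, with a 10^−6 pseudocount added before the two replicates were pooled.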
row,Binder,median log2 fold change
1,B1,-0.417
2,B2,-0.444
3,B4,-0.49
4,B5,-0.218
5,B6,0.0852
6,B7,-0.363
7,B8,0.319
8,B9,-0.726
9,B10,-0.4
10,B11,-0.734
11,B13,0.0323
12,B14,0.19
13,B16,-0.31
14,B17,-0.207
15,B18,-0.0708
16,B19,-0.107
17,B20,0.238
18,B21,0.11
19,B22,-0.0926
20,B23,-0.304
21,B24,-0.366
22,B25,-0.077
23,B26,-0.531
24,B27,-0.544
25,B28,0.051
26,B29,0.185
27,B30,-0.369
28,B31,-0.542

# Molecular target: GABARAPL2, P60520
# Assay: as above
# Conditions: target protein: 3xFLAG-MCP-GCK-ALFA reporter; HEK293 landing pad (RPLP)
# Method in brief: as §1
# GABARAPL2, P60520, sequence (P60520 whole entry): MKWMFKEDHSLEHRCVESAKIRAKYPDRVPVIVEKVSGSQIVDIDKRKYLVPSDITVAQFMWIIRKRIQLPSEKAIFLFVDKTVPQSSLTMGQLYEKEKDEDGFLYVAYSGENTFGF
row,Binder,median log2 fold change
1,B3,-0.521
2,B12,-0.00159
3,B15,-0.38
4,B32,0.0199
